Test results reported in PubChem BioAssay (EPA / NIEHS).
Activity calls are given as the source filed them. How the source made its calls: active means hit-call score of the fitted dose curve at least 0.9, where 1 is the maximum; inconclusive means response in the unintended direction; inactive means score below 0.9.

system: IYD (gene 389434); test: CCTE_GLTED_hIYD: CCTE's human Iodotyrosine Deiodinase (xIYD) Inhibition Assay, Great Lakes Toxicology and Ecology Division (GLTED) Lab (AID 2284317)
Description: CCTE_GLTED_hIYD is a cell-free, single-readout assay that uses human iodotyrosine deiodinase (hIYD) enzyme produced with baculovirus-insect cell system. The assay is based on iodide release measured by the Sandell-Kolthoff method and is run in 96-well plate format with assay plates run in triplicate (n=3) with measurements taken at 3 hours after chemical dosing. Platewise-normalization was used based on positive control (3-Nitro-L-tyrosine, MNT) and negative/solvent controls (DMSO, NaOH).CCTE_GLTED_hIYD is the assay component measured from the CCTE_GLTED_hIYD assay. It measures substrate involved in regulation of catalytic activity using spectrophotometry. The assay measures the deiodination activity of human IYD on the substrate monoiodotyrosine (MIT). After 3h incubation of substrate, enzyme, and test chemical, the components are applied to a 96-well Dowex column. Free iodide is not retained by the column and is separated from interfering assay components. The free iodide is measured by the Sandell-Kolthoff reaction in which the rate of reduction of cerium (Ce+4 to Ce+3) by arsenic (As+3 to As+5) is increased by the presence of iodide. This is observed as the loss of yellow color in the reaction and the quantified by the change in absorbance at 420 nm. The change in reaction rate is proportional to the amount of iodide present.Data from the assay component CCTE_GLTED_hIYD was analyzed at the assay endpoint CCTE_GLTED_hIYD in the positive analysis fitting direction relative to DMSO as the negative control and baseline of activity. Using a type of enzyme reporter, loss-of-signal activity can be used to understand iodotyrosine deiodinase activity. To generalize the intended target to other relatable targets, this assay endpoint is annotated to the 'dehalogenase' intended target family, where the subfamily is 'iodotyrosine deiodinase'.
Human thyroxine binding globulin (TBG) assay, developed at Great Lakes Toxicology and Ecology Division (GLTED) within the EPA's Center for Computational Toxicology and Exposure (CCTE), is designed to test the chemicals' ability to displace T4 from the TBG protein. The method used was largely based on Montano et al. (2012). This work describes the utilization of ANSA fluorescence when bound to the protein to approximate binding affinity of chemicals through a reduction of fluorescence when ANSA is displaced. This assay was conducted in 96-well plates with an incubation at 4C for 2 hours in a final volume of 200 uL. Final assay conditions included 0.0625 uM TBG, 0.6 uM ANSA, and 0.5% DMSO in 0.1 M phosphate buffer, pH=7.5.

Row | Compound | AC50 | outcome
1 | CCCCCCCC/C=C\CCCCCCCC(=O)OCCO | 128 µM (active) | 
2 | O=S(=O)(O)c1ccccc1C=Cc1ccc(-c2ccc(C=Cc3ccccc3S(=O)(=O)O)cc2)cc1 | 100 µM (active) | 
3 | Oc1ccc(Cl)cc1Cc1cc(Cl)ccc1O | 100 µM (active) | 
4 | CC/C=C\C/C=C\C/C=C\CCCCCCCC(=O)O |  | inactive
5 | CCCCCCCCCCCCCOP(=O)(O)O | 40.2 µM (active) | 
6 | CCN(CCC#N)c1ccc(N=Nc2c(Cl)cc([N+](=O)[O-])cc2Cl)cc1 | 152 µM (active) | 
7 | CCCCCCCC/C=C\CCCCCCCC(=O)O | 41 µM (active) | 
8 | O=C(Nc1ccccc1)c1ccccc1O |  | inactive
9 | CC(C)(C)c1ccc(-c2ccc(C(C)(C)C)cc2)cc1 |  | inactive
10 | CCCCC/C=C\C/C=C\CCCCCCCC(=O)OC |  | inactive
11 | CCCCCCCC[N+](C)(CCCCCCCC)CCCCCCCC | 27.2 µM (active) | 
12 | O=C(Nc1cccc(C(F)(F)F)c1)c1cc(Br)cc(Br)c1O | 100 µM (active) | 
